Source: PubChem BioAssay (NCATS)
Results filed as inconclusive are left out. Calls of active or inactive are those of the source. Unless noted, the call rests on the fitted dose curve; in most records, active means well fitted curve in either direction with a large enough effect (not every such curve was filed as active); inconclusive means small, poorly fitted or top-dose-only effect, or another doubt; inactive means flat fitted curve, though single readings scatter.

Legend:
[1] = AP1 Signaling Pathway (AID 357); settings: ME-180 AP-1-bla reporter, EGF-induced, beta-lactamase ratio, 5 h; at 17.2 µM (top of the series) unless noted;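 further: ME-180 reporter cells stimulated with EGF at its EC50 level; on the % scale 0 is the no-effect control and ±100 the full control effect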
Summary of the method: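 AP-1-bla ME-180 cells, Opti-MEM + 0.5% dialyzed FBS, plated overnight 37 °C. Cpd titration + EC50 EGF, 5 h 37 °C. CCF4 2.5 h RT; ex 405, em 460/530 ratio → %activity, AC50.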

[2] = NFAT Signaling Pathway (AID 444); settings: Jurkat NFAT-bla M1, carbachol, beta-lactamase ratio, 5 h; at 17.2 µM (top of the series) unless noted;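 further: carbachol stimulus at about its EC50 of 1 µM final; on the % scale 0 is the no-effect control and ±100 the full control effect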
Summary of the method: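 Read-out: CCF4 FRET ratio (460 nm/530 nm) after 1 h RT dye loading, used for %activity and AC50 from titration series. Cells: Jurkat NFAT-β-lactamase/M1 line, treated with compound plus 1 uM carbachol for 5 h, 37 °C.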

[3] = Stat Signaling Pathway (AID 446); settings: ME-180 SIE beta-lactamase reporter, IL-6 stimulated, 5 h; at 17.2 µM (top of the series) unless noted;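 further: ME-180 cervical cancer cells given 40 pM IL-6 alongside compound; SIE-controlled beta-lactamase reporter measured as 460/530 nm FRET emission ratio; on the % scale 0 is the no-effect control and ±100 the full control effect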
Summary of the method: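 ME-180 SIE-bla cells; overnight plating; cpd + IL-6 40 pM, 5 h, 37 C; LiveBLAzer 2.5 h RT; 460/530 nm emission ratio. Normalized to 300 pM IL-6 and 125 nM JAK inhibitor controls.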

[4] = target: Glucocorticoid receptor (Homo sapiens) (UniProt P04150); experiment: GR-GFP Redistribution (AID 450;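 active means compounds whose dose series gives a full or clear partial fitted curve of increased nuclear translocation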; further: potency means the concentration at half of the fitted maximal effect)
Sequence of Glucocorticoid receptor (Homo sapiens) (P04150 whole entry, looked up, the tested form may be a part): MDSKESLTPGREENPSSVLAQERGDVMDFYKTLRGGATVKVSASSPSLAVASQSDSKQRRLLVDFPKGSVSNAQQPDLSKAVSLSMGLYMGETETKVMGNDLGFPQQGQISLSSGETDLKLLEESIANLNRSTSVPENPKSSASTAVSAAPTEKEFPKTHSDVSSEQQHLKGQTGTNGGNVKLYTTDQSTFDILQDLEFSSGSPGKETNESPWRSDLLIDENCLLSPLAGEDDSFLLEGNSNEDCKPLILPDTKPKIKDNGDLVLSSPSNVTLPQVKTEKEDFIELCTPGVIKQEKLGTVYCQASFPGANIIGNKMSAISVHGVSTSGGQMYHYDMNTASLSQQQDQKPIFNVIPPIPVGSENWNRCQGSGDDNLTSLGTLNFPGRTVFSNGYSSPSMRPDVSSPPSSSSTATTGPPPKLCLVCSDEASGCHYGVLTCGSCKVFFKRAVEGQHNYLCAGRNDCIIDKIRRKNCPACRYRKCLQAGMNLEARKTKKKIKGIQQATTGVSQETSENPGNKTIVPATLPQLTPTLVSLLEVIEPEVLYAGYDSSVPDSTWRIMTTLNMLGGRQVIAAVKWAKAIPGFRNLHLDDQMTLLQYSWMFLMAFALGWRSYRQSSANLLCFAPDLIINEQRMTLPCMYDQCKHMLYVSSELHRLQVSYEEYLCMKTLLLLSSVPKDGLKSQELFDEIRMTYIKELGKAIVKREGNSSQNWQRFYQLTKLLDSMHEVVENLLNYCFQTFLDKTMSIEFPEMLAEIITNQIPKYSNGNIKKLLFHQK

[5] = target: Glucocorticoid receptor (Homo sapiens) (UniProt P04150); experiment: GR-EFC Redistribution (AID 451; calls by dose curve; further: potency means the concentration at half of the fitted maximal effect); settings: CHO-K1 GR-EFC translocation, beta-gal luminescence, 2 h
Summary of the method: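 Translocation of GR-ED fusion to nuclear EA restores b-gal, read by luminescence after 1 h room-temperature detection. Engineered CHO-K1 biosensor cells, 1,000/well, exposed 2 h at 37 C to titrations up to 46 uM final.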

[6] = target: Mitogen-activated protein kinase 10 (Mus musculus) (UniProt Q61831); experiment: JNK3 AlphaScreen Assay (AID 530);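 further: kinase came from lysate of stimulated human HepG2 cells; signal reports phosphorylation of biotinylated GST-cJun 1-79 at Ser73 with 10 µM ATP; on the % scale 0 is the no-effect control and ±100 the full control effect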
Summary of the method: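 Room-temperature AlphaScreen kinase assay; pre-activated HepG2 lysate as JNK3 source, biotin-GST-cJun(1-79) substrate, 10 uM ATP, compound 15 min preincubation.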

[7] = target: 3',5'-cyclic-AMP phosphodiesterase 4B (Homo sapiens) (UniProt Q07343); experiment: qHTS Assay for Inhibitors of PDE-IV (AID 607; active means well fitted activation curve with a large enough effect in the main read-out, with a control signal flat, not every such curve was filed as active; further: % of control where 0% means no effect)
Sequence of 3',5'-cyclic-AMP phosphodiesterase 4B (Homo sapiens) (Q07343 whole entry, looked up): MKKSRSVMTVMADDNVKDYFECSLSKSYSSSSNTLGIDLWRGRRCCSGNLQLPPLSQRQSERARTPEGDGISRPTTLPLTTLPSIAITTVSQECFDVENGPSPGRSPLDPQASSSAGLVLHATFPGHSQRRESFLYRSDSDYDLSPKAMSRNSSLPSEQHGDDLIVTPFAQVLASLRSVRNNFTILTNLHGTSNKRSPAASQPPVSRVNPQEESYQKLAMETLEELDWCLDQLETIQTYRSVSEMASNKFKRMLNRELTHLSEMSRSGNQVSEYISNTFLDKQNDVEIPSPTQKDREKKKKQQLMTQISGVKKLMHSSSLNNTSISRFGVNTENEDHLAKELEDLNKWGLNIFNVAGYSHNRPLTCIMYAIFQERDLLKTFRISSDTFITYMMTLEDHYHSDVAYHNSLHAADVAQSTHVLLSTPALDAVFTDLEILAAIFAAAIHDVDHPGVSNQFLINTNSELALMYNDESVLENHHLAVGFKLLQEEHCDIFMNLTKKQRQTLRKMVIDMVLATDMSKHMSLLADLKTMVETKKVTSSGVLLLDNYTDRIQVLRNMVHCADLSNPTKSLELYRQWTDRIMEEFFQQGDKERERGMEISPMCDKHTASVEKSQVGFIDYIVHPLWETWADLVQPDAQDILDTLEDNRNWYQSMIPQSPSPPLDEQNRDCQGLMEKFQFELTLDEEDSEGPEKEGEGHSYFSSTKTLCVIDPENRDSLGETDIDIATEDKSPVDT
Summary of the method: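 ACTOne HEK293 cells carry a modified cAMP-gated CNG channel and express endogenous PDE4; plated 1000 cells/well, compounds up to 22.9 uM final. Membrane-potential dye fluorescence (ex 535/em 590) was read; parental cells received 10 uM forskolin + 100 uM RO 20-1724.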

[8] = target: Guanine nucleotide-binding protein G(i) subunit alpha-1 (Homo sapiens) (UniProt P63096); experiment: qHTS Assay for Inhibitors of RGS12 GoLoco Motif Activity (Green Fluorophore) (AID 879; active means well fitted curve in the direction sought with a large enough effect; an effect the other way counts as inactive or inconclusive;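 further: 0% = labeled peptide with Gαi1 and full inhibition = labeled peptide alone without protein; negative values mean loss of peptide binding seen as reduced polarization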)
Sequence of Guanine nucleotide-binding protein G(i) subunit alpha-1 (Homo sapiens) (P63096 whole entry, looked up): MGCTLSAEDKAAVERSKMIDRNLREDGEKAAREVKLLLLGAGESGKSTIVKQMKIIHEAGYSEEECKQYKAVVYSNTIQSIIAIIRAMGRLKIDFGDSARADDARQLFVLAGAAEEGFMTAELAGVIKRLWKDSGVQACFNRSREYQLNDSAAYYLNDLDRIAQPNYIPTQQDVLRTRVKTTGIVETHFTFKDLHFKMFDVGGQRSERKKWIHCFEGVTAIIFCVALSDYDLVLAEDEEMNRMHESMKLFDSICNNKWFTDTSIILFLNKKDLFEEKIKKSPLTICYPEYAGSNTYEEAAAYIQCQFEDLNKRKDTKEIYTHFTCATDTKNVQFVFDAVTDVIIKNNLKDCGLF
Summary of the method: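 Fluorescence polarization assay: 50 nM Gαi1 with 10 nM FITC-labeled RGS12 GoLoco peptide in 10 mM Tris pH 7.5, 150 mM NaCl, 0.1 mM GDP, 0.05% NP40, 10 min at room temperature with compound.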

[9] = qHTS Assay for Identification of Small Molecule Antagonists for NFkB Signaling Pathway (AID 895; active means well fitted inhibition curve with a large enough effect in the signal ratio, with a control signal flat, not every such curve was filed as active; the % refers to the signal ratio; further: on the % scale 0 is the no-effect control and ±100 the full control effect)
Summary of the method: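 Beta-lactamase reporter read-out (460 and 530 nm emission ratio, 405 nm excitation, 2 hrs substrate loading RT) after 5 hr stimulation with 10 pM TNF alpha in compound-treated NFkB-bla ME-180 cells in low-serum medium.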

[10] = qHTS Assay for Identification of Small Molecule Agonists for Thrombopoietin (TPO) Signaling Pathway (AID 917; active means well fitted curve in the direction sought with a large enough effect; an effect the other way counts as inactive or inconclusive; further: on the % scale 0 is the no-effect control and ±100 the full control effect)
Summary of the method: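 Luminescence from a Glycoprotein IIb promoter–driven luciferase reporter served as read-out in murine Ba/F3 cells carrying the human TPO receptor. Cells, deprived of IL-3 overnight, received compounds with 26 pM TPO and were incubated 24 hrs at 37 C.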

[11] = target: Pyruvate kinase (Leishmania mexicana) (UniProt Q27686); experiment: qHTS Validation Assay for Inhibitors of Leishmania Mexicana Pyruvate Kinase (AID 945; active means well fitted curve in the direction sought with a large enough effect; an effect the other way counts as inactive or inconclusive;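 further: 0% = DMSO only neutral control wells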)
Sequence of Pyruvate kinase (Leishmania mexicana) (Q27686 2-499 E452W): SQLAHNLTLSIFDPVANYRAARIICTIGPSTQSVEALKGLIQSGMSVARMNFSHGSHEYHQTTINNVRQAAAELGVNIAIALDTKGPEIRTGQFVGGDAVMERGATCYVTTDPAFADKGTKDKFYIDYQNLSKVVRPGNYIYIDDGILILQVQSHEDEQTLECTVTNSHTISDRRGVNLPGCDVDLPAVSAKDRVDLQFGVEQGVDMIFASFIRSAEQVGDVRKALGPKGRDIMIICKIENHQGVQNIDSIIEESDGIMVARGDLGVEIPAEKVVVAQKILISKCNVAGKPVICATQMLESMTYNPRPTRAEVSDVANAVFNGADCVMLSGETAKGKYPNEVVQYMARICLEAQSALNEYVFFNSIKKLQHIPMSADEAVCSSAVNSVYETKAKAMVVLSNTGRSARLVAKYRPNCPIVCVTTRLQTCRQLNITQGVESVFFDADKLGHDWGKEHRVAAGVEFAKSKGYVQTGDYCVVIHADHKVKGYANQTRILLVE
Summary of the method: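 Purified LmPYK (E451W mutant, 0.2 nM) was incubated 1 h at room temperature with 0.5 mM PEP and 0.1 mM ADP in 50 mM imidazole pH 7.2, 50 mM KCl, 7 mM MgCl2; ATP formed was read by PKLight luminescence, normalized to DMSO wells.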

[12] = target: Pyruvate kinase PKM (Homo sapiens) (UniProt P14618); experiment: qHTS Assay for Activators of Human Muscle Pyruvate Kinase (AID 954; active means well fitted curve in the direction sought with a large enough effect, not every such curve was filed as active;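 further: 0% = uninhibited enzyme and -100% = no enzyme or full thiadiazolimine inhibition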)
Sequence of Pyruvate kinase PKM (Homo sapiens) (P14618 whole entry, looked up): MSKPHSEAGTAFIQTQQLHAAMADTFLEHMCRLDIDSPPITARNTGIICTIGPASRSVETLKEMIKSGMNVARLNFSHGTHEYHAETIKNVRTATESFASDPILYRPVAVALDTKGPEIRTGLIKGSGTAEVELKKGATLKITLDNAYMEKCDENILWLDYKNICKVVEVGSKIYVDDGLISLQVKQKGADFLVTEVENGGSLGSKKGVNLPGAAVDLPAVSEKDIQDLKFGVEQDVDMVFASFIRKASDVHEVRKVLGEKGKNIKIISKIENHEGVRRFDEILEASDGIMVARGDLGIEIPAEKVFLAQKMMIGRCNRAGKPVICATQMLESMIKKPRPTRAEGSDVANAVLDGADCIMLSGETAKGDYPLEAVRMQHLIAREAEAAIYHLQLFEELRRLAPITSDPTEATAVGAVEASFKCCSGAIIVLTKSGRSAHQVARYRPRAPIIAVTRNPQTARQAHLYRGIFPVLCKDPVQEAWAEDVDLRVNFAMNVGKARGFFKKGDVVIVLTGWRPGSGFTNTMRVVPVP
Summary of the method: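 Luminescence from a luciferase ATP-detection/stop reagent reported PKM2 activity. Reactions contained 0.1 nM purified human enzyme, 0.5 mM PEP, 0.1 mM ADP and 7 mM MgCl2 at pH 7.2, run 1 h at RT.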

[13] = target: Alpha-galactosidase A (Homo sapiens) (UniProt P06280); experiment: Counterscreen for Glucocerebrosidase Inhibitors: qHTS Assay for Human alpha-Galactosidase at pH 4.5 (AID 992; active means well fitted curve in the direction sought with a large enough effect; an effect the other way counts as inactive or inconclusive; further: 0% is about no effect)
Sequence of Alpha-galactosidase A (Homo sapiens) (P06280 whole entry, looked up): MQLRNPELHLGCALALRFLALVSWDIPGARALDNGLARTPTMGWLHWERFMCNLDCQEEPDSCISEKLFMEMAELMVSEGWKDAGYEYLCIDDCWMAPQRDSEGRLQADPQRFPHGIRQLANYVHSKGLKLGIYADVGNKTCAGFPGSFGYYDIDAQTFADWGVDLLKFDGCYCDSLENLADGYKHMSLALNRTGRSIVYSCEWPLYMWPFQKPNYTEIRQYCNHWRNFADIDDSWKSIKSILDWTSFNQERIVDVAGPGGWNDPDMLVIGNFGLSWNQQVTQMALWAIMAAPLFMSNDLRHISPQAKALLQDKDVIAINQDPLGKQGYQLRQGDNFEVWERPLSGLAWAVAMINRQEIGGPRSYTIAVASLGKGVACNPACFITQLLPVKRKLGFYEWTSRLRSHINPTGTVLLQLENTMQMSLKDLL
Summary of the method: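 Enzyme at 2 nM final was combined with compound (0.7 nM to 77 uM) and 80 uM 4-methylumbelliferyl alpha-D-galactopyranoside in 50 mM citric acid, 0.005% Tween-20, pH 4.5. After 20 min at room temperature, fluorescence was read (Ex 365/Em 440 nm); AC50 came from Hill fits.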

[14] = target: alpha-glucosidase (Oryza sativa, rice) (UniProt Q653V4); experiment: Counterscreen for Glucocerebrosidase Inhibitors: qHTS Assay for Rice alpha-Glucosidase at pH 5.0 (AID 997; active means well fitted curve in the direction sought with a large enough effect; an effect the other way counts as inactive or inconclusive;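 further: 0% = full activity with enzyme and -100% = basal without enzyme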)
Summary of the method: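 Rice alpha-glucosidase (4 nM final) with 400 uM 4-methylumbelliferyl-alpha-D-glucopyranoside in citrate buffer pH 5.0, 20 min at room temperature, stopped at pH 10; fluorescence 365/440 nm, compounds 0.7 nM–77 uM, AC50 from Hill fits.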

[15] = qHTS Assay for Identification of Small Molecule Agonists for Hypoxia Response Element Signaling Pathway (AID 914; active means well fitted activation curve with a large enough effect in the signal ratio, with a control signal flat, not every such curve was filed as active; the % refers to the signal ratio; further: % of control where 0% means no effect); settings: ME-180 (cervical carcinoma) HRE-bla reporter, beta-lactamase ratio, CoCl2, 17 h; activation: active compounds read high
Summary of the method: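 AC50 values come from titration-series %Activity, taken as the 460/530nm ratio of CCF4 fluorescence (excitation 405nm). CellSensor HRE-bla ME-180 cells were treated 17 hours at 37 C with compound plus an EC50 level of CoCl2.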

[16] = target: Muscarinic acetylcholine receptor M1 (Rattus norvegicus) (UniProt P08482); experiment: qHTS Assay for Antagonists of Acetylcholine Muscarinic M1 Receptor: Kinetic Measurement of Intracellular Calcium Response (AID 943; active means well fitted curve in the direction sought with a large enough effect; an effect the other way counts as inactive or inconclusive;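 further: Fluo-4 calcium signal as peak divided by basal fluorescence over 4 min; nearly all actives have a fitted effect of over 75% in size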)
Sequence of Muscarinic acetylcholine receptor M1 (Rattus norvegicus) (P08482 whole entry, looked up): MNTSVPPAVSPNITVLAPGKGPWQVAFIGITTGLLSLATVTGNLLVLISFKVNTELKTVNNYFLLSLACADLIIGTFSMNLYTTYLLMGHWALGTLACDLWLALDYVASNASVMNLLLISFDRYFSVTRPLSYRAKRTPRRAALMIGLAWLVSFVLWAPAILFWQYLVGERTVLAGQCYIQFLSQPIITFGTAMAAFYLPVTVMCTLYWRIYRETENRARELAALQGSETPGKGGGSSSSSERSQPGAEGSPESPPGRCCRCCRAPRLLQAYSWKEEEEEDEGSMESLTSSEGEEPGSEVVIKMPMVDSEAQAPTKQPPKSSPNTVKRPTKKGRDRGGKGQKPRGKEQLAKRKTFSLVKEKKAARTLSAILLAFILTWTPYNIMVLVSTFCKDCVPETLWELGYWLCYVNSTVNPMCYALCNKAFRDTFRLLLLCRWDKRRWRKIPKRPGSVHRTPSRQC
Summary of the method: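 Intracellular calcium flux, recorded with Fluo-4 in a kinetic plate reader, served as signal; the response to carbachol at EC80 (100 nM final) was taken as maximal over minimal fluorescence after a 10 min compound pre-incubation in rat M1-CHO cells.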

[17] = target: Muscarinic acetylcholine receptor M1 (Rattus norvegicus) (UniProt P08482); experiment: qHTS Assay for Antagonists of Acetylcholine Muscarinic M1 Receptor: Measurement of IP-One Response (AID 944; active means well fitted curve in the direction sought with a large enough effect; an effect the other way counts as inactive or inconclusive; further: nearly all actives have a fitted effect of over 75% in size)
Summary of the method: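 Steps: plate transfected CHO-M1 cells overnight; add test compound, 10 min; add carbachol (200 nM, EC80) in stimulation buffer with LiCl; incubate 30 min; add labelled IP1 tracer and anti-IP1 antibody in lysis buffer; read HTRF after 10 min.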

CC(O)CNc1nc2c(c(=O)n(C)c(=O)n2C)n1CCc1ccccc1 (stereo not given)
inactive: activity change, negative = inhibition [1] -2.48% | activity change, negative = inhibition [2] -12.9% | activity, negative = inhibition [3] -8.4% | Potency [4] > 20.6 µM

Nc1ncn([C@@H]2O[C@@H](CO)[C@@H](O)[C@H]2O)c(=O)n1
inactive: activity change, negative = inhibition [1] -29.6% [at 38 µM] | activity change, negative = inhibition [2] -6.36% [at 38 µM] | activity, negative = inhibition [3] 2.98% [at 38 µM] | Potency [4] > 46 µM | Potency [5] > 46 µM | Potency [6] | Potency [7]

COc1ccc(/C(O)=C2/C(=O)C(=O)N(CCN(C)C)C2c2ccccn2)cc1OC (stereo not given)
inactive: activity change, negative = inhibition [1] 4.92% | activity change, negative = inhibition [2] -3.03% | activity, negative = inhibition [3] -3.63% | Potency [4] > 20.6 µM

COc1ccc(C=NCCC2(O)CC(C)N(C)CC2C)cc1 (stereo not given)
inactive: activity change, negative = inhibition [1] -0.876% | activity change, negative = inhibition [2] 9.42% | activity, negative = inhibition [3] 11.9% | Potency [4] > 20.6 µM

Nc1cc(S(N)(=O)=O)ccc1SSc1ccc(S(N)(=O)=O)cc1N
inactive: activity change, negative = inhibition [1] 19.2% [at 7.69 µM] | activity change, negative = inhibition [2] -0.508% [at 7.69 µM] | activity, negative = inhibition [3] -1.82% [at 7.69 µM] | Potency [4] > 46 µM | Potency [5] > 9.22 µM | activity change, negative = inhibition [6] -4.44% [at 11.4 µM] | Potency [7]

Nc1ccc(Cl)cc1/C(=N/O)c1ccccc1
inactive: activity change, negative = inhibition [1] -16.4% | activity change, negative = inhibition [2] -13.5% | activity, negative = inhibition [3] -5.27% | Potency [4] > 20.6 µM

c1cncc(-c2nnc3sc(C4CCCCC4)nn23)c1
inactive: activity change, negative = inhibition [1] -18.8% | activity change, negative = inhibition [2] -20% | activity, negative = inhibition [3] -1.41% | Potency [4] > 20.6 µM

COc1cccc(OC)c1OCCNC[C@@H]1CSc2ccccc2O1
inactive: activity change, negative = inhibition [1] 18% [at 38 µM] | activity change, negative = inhibition [2] -12.7% [at 38 µM] | activity, negative = inhibition [3] -23.8% [at 38 µM] | Potency [4] > 46 µM | Potency [5] > 46 µM | Potency [6] | Potency [7] | outcome [8] | Potency [9] | Potency [10] | Potency [11] | outcome [12] | outcome [13] | outcome [14]

O=c1[nH]c(=O)n([C@H]2C[C@H](O)[C@H](CO)O2)cc1/C=C\Br
inactive: activity change, negative = inhibition [1] -6.02% [at 38 µM] | activity change, negative = inhibition [2] 3.97% [at 38 µM] | activity, negative = inhibition [3] 6.62% [at 38 µM] | Potency [4] > 46 µM | Potency [5] > 46 µM | Potency [6] | Potency [7] | outcome [8] | Potency [9] | activation [15] 0.219% | Potency [10] | Potency [16] | Potency [17] | Potency [11] | outcome [12] | outcome [13] | outcome [14]
